Reference: the supplement of paper PMC11006884
Of roughly 6,500 targets only a part is listed; those with a hit were picked by preference. About 2% of all pairs of compound and target were hits.

compound: COC(=O)C#Cc1ccccc1 [methyl 3-phenylpropiolate]; test: log2 ratio of iodoacetamide-alkyne labeling of the cysteine site, DMSO over compound (competition); higher = stronger covalent engagement of the cysteine by the compound, active = 1 or more; conditions: 500 µM; treatment time 1 h; system: HEK293T cell lysate
Procedure, shortened: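 HEK293T lysate at 2 mg/mL was treated with vehicle or electrophile (500 µM) for 1 h at ambient temperature, then labelled with iodoacetamide alkyne (1 h), clicked to sCIP-TMT reagents, pooled, digested with trypsin overnight at 37 °C, enriched on streptavidin and eluted with acid. Peptides were analysed by Orbitrap Eclipse LC-MS/MS with FAIMS and quantified in FragPipe, using duplicate channels and three replicates, with cysteines quantified in only one replicate excluded. The log2 competition ratio for each cysteine is the mean control-channel reporter intensity divided by the mean compound-channel reporter intensity.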

Sequence of UniProt P49792 (P49792 whole entry, looked up): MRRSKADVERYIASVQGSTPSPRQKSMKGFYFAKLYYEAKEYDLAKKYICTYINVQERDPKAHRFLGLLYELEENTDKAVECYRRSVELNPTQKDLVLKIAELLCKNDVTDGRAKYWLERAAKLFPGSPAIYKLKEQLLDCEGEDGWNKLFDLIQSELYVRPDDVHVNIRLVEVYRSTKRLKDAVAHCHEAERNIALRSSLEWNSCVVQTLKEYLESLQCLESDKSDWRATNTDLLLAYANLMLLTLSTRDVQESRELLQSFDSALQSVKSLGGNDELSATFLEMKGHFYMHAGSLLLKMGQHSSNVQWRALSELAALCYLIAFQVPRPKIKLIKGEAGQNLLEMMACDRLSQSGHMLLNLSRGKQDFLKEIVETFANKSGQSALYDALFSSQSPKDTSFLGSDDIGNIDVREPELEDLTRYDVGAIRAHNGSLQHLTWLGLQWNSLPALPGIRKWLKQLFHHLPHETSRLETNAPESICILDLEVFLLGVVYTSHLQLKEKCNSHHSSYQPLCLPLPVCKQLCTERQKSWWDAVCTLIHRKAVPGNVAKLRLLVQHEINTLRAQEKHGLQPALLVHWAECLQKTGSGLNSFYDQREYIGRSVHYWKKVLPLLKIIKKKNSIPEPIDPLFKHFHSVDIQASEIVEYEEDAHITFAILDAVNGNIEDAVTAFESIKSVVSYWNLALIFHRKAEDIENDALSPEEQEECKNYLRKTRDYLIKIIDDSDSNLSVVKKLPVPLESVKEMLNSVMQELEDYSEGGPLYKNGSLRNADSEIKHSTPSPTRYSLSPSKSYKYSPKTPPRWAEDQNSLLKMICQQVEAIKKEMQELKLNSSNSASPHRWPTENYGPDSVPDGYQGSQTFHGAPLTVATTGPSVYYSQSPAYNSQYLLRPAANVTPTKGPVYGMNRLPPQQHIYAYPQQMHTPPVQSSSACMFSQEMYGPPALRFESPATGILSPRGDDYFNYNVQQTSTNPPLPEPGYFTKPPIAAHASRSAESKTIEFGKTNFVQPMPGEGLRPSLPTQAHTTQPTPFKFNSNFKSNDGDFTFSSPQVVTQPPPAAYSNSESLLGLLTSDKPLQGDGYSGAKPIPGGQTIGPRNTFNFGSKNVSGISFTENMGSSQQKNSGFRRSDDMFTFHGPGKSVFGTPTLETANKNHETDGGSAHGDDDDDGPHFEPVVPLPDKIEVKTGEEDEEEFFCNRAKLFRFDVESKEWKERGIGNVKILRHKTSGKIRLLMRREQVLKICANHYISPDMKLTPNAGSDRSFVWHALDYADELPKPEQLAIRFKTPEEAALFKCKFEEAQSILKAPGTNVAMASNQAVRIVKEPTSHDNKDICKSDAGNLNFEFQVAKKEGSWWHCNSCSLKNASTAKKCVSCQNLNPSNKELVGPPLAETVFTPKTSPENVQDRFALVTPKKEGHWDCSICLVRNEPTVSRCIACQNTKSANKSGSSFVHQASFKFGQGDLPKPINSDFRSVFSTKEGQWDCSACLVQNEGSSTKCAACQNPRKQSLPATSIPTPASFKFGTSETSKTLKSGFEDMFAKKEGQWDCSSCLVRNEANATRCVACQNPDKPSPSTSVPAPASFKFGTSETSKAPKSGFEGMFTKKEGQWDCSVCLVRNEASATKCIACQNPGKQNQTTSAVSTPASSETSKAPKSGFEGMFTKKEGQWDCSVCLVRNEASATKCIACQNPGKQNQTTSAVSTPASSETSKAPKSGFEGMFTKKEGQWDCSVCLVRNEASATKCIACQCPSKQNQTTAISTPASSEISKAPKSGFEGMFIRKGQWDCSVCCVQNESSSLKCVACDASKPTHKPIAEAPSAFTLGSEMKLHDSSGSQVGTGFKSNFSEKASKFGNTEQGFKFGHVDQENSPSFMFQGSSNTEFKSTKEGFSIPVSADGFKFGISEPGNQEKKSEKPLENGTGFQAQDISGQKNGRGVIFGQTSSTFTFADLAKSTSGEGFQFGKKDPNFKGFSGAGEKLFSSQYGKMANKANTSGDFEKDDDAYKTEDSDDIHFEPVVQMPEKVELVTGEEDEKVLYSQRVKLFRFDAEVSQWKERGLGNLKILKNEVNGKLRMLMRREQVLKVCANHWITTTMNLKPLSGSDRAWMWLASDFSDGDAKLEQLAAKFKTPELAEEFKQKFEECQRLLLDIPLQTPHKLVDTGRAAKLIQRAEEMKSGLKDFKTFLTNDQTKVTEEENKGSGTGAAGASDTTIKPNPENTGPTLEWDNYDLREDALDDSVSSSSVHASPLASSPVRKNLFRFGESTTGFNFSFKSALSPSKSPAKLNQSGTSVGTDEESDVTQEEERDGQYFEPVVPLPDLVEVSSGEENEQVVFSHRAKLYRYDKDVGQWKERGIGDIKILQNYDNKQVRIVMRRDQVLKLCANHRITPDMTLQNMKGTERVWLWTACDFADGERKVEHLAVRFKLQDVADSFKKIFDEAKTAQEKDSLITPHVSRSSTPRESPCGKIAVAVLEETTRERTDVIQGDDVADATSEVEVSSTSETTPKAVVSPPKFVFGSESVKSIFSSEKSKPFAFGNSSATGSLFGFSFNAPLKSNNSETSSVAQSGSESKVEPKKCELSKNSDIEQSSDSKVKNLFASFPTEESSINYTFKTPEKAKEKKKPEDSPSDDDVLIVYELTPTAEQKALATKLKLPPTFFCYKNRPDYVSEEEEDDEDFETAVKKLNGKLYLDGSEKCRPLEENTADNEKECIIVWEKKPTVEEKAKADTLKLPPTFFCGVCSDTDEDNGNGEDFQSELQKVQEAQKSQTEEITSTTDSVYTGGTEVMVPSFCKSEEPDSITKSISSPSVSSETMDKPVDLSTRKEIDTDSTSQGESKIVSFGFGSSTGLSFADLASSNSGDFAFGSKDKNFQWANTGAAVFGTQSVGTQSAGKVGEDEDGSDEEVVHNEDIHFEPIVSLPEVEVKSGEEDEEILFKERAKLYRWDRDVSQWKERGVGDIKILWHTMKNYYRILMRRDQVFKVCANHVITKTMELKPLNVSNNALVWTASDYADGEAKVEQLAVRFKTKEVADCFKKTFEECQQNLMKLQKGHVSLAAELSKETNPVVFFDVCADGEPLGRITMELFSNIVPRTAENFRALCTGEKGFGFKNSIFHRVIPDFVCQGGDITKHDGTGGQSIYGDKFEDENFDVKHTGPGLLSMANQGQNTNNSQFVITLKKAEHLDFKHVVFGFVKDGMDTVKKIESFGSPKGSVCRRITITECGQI
Sequence of UniProt P31943 (P31943 whole entry, looked up): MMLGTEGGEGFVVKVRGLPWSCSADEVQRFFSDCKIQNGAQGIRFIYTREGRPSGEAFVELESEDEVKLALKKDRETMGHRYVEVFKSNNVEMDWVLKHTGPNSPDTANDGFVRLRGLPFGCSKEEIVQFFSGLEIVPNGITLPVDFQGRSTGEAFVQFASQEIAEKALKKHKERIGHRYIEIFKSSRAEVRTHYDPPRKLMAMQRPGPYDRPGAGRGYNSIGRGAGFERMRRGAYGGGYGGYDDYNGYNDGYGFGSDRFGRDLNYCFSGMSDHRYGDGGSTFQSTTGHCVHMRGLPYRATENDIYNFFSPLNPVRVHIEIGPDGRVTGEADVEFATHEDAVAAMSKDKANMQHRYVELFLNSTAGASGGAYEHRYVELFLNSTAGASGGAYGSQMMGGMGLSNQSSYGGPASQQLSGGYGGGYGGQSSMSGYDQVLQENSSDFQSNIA
Sequence of UniProt P11413 (P11413 whole entry, looked up): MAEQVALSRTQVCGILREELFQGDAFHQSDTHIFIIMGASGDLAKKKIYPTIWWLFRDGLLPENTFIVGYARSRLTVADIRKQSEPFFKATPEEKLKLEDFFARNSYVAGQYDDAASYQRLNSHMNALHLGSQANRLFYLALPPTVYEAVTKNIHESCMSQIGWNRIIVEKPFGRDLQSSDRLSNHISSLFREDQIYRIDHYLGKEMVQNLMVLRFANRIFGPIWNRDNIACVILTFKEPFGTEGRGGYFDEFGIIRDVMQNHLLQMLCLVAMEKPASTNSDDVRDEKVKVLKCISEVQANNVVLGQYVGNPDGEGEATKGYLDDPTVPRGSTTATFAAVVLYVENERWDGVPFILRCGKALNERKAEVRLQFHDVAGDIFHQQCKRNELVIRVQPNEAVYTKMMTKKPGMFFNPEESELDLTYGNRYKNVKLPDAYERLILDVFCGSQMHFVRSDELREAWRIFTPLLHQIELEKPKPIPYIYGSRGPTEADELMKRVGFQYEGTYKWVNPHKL
Sequence of UniProt P52272 (P52272 whole entry, looked up): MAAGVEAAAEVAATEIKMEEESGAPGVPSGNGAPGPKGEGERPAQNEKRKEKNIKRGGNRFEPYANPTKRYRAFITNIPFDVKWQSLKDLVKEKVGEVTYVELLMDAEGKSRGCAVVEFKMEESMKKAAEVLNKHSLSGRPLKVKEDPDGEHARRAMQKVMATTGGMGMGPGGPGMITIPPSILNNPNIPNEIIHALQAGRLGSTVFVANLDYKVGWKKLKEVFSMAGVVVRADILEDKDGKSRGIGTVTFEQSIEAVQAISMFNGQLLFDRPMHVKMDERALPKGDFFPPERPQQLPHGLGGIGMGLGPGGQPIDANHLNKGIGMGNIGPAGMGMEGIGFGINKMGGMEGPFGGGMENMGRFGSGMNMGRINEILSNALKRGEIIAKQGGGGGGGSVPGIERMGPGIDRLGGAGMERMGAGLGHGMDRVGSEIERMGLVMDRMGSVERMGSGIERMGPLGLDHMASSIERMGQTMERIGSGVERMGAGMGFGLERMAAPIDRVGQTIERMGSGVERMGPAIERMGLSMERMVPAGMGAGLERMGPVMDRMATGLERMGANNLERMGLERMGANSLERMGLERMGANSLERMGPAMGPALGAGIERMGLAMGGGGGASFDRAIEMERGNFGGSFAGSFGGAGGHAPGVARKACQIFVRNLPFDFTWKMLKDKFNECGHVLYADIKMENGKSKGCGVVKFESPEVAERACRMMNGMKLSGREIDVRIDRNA

UniProt P26367_C94 was tested. Which “log2 ratio of iodoacetamide-alkyne labeling” value (shortened to “log2 ratio”) did it give?
The value was 0.097 (inactive).

Which “log2 ratio” value does the source give for ACAA1 C177 (UniProt P09110) here?
Its value is 0.162 (inactive).

PDHB C306 (UniProt P11177) was tested. Which “log2 ratio” value did it give?
The value was -0.122 (inactive).

G6PD C385 (UniProt P11413) was tested. Which “log2 ratio” value did it give?
The value was 0.327 (inactive).

With HSPA4 C417 (UniProt P34932) as the target, how does the “log2 ratio” value read?
Its value is 0.208 (inactive).

How did the “log2 ratio” value turn out when UniProt P0CG30_C105 was run?
The value was -0.204 (inactive).

How did the “log2 ratio” value turn out when ENO1 C389 (UniProt P06733) was run?
The value was 0.125 (inactive).

Which “log2 ratio” value does the source give for HNRNPH1 C267 (UniProt P31943) here?
The value was 0.211 (inactive).

Which “log2 ratio” value does the source give for HNRNPM C694 (UniProt P52272) here?
Its value is 0.0717 (inactive).

For RANBP2 C3071 (UniProt P49792), which “log2 ratio” value is on record?
Its value is 0.0882 (inactive).

For SSB C18 (UniProt P05455), which “log2 ratio” value is on record?
The value was -0.139 (inactive).

Which “log2 ratio” value does the source give for RPS3 C97 (UniProt P23396) here?
Its value is 2.45 (active).

For MTHFD1 C143 (UniProt P11586), which “log2 ratio” value is on record?
The value was -0.0254 (inactive).

With CAMLG C123 (UniProt P49069) as the target, how does the “log2 ratio” value read?
The value was 0.308 (inactive).

Which “log2 ratio” value does the source give for IDH2 C154 (UniProt P48735) here?
The value was 0.393 (inactive).

With MCM4 C162 (UniProt P33991) as the target, how does the “log2 ratio” value read?
The value was 0.055 (inactive).

How did the “log2 ratio” value turn out when PLS3 C33 (UniProt P13797) was run?
The value was 1.04 (active).

COMT C241 (UniProt P21964) was tested. Which “log2 ratio” value did it give?
The value was 0.194 (inactive).

TCP1 C218 (UniProt P17987) was tested. Which “log2 ratio” value did it give?
The value was 0.0267 (inactive).

How did the “log2 ratio” value turn out when MCM3 C319 (UniProt P25205) was run?
Its value is -0.032 (inactive).

Which “log2 ratio” value does the source give for UniProt P17812_C218 here?
Its value is -0.193 (inactive).

With UROD C308 (UniProt P06132) as the target, how does the “log2 ratio” value read?
Its value is 0.28 (inactive).

For IMPDH2 C140 (UniProt P12268), which “log2 ratio” value is on record?
The value was 1.11 (active).

For HCFC1 C1895 (UniProt P51610), which “log2 ratio” value is on record?
The value was 1.09 (active).

How did the “log2 ratio” value turn out when ETFB C42 (UniProt P38117) was run?
The value was 0.207 (inactive).

For EPRS C92 (UniProt P07814), which “log2 ratio” value is on record?
The value was 0.571 (inactive).

PHKA1 C1082 (UniProt P46020) was tested. Which “log2 ratio” value did it give?
The value was 0.236 (inactive).

For VDAC2 C8 (UniProt P45880), which “log2 ratio” value is on record?
Its value is 0.376 (inactive).

With UniProt O96017_C385 as the target, how does the “log2 ratio” value read?
The value was 0.227 (inactive).

IARS C433 (UniProt P41252) was tested. Which “log2 ratio” value did it give?
Its value is -0.0103 (inactive).

With AKT2 C297 (UniProt P31751) as the target, how does the “log2 ratio” value read?
The value was 0.698 (inactive).

With EEF2 C369 (UniProt P13639) as the target, how does the “log2 ratio” value read?
Its value is 0.24 (inactive).

Which “log2 ratio” value does the source give for PABPC1 C128 (UniProt P11940) here?
Its value is -0.0389 (inactive).

Which “log2 ratio” value does the source give for UniProt P00519_C1100 here?
The value was 0.9 (inactive).

With BPNT1 C206 (UniProt O95861) as the target, how does the “log2 ratio” value read?
Its value is 0.27 (inactive).

For HCFC1 C1872 (UniProt P51610), which “log2 ratio” value is on record?
The value was 1.32 (active).

Which “log2 ratio” value does the source give for UniProt P23610_C62 here?
The value was 0.0767 (inactive).
